# Assay results published in PubChem BioAssay AID624417 (National Center for Advancing Translational Sciences (NCATS), 2012).
# The campaign covered roughly 410,000 compounds. About 6,400 (1.6%) were called active. Entries that show only a call come without a potency. Inconclusive results (about 20%) are left out. For the sample, actives were picked, then their nearest neighbours and some compounds at random. Unmarked numbers belong to inactive results. The call rests on the fitted dose curve; in most records, active means well fitted inhibition curve with a large enough effect; inconclusive means small, poorly fitted or top-dose-only effect; inactive means no such curve, though single readings can be large or run the other way. Peptide text beside a SMILES is read from it. * marks the point of attachment. Bz = O=C(c1ccccc1)*
# Target: Glucagon-like peptide 1 receptor (Homo sapiens) (UniProt P43220)
# Sequence (P43220 whole entry, looked up): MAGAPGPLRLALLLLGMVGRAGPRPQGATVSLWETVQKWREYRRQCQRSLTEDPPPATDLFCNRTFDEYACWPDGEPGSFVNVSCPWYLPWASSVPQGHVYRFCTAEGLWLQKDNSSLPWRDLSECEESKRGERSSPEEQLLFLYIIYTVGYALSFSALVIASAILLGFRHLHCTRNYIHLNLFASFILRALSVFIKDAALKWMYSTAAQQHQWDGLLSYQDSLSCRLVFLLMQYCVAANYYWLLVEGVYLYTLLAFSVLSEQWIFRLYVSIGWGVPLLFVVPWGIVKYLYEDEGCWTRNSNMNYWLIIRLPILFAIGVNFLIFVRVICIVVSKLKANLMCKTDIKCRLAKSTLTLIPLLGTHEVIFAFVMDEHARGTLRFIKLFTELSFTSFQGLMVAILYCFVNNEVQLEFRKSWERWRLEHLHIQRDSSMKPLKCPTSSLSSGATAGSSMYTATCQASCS
# Assay: qHTS of GLP-1 Receptor Inverse Agonists (Inhibition Mode); further: nearly all actives have a fitted effect of over 55% in size
# Settings: HEK293 GLP-1R CRE-luciferase, luminescence, 24 h, GLP-1R form is constitutively active; series mostly up to 38.3 µM
# Outline: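 Cells are plated, allowed 12 hours at 37 deg C, then treated with compounds for 24 hr before luciferase detection reagent is added and luminescence is read after 12 min at room temperature. The HEK293 line carries constitutively active GLP-1R with a cAMP-responsive reporter.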
# Potency means the concentration at half of the fitted maximal effect.
SMILES,Potency,"activity change, negative = inhibition"
CC1=C(C(=O)N(C)C)CC(CC(=O)NCCN2CCOCC2)C(=O)N1Cc1ccccc1 (stereo not given),inactive,
Cc1ccc(CCNC(=O)CN2C(=O)CSc3ccc(S(=O)(=O)N4CCOCC4)cc32)cc1,inactive,
Cc1cccn2c(=O)c3cc(C(=O)NCCN4CCOCC4)c(=N)n(Cc4cccnc4)c3nc12,3.98 µM (active),
CCc1ccccc1OCC(=O)Nc1ccc(C)c(S(=O)(=O)N2CCCCCC2)c1,8.91 µM (active),
O=C(OCc1cc(=O)n2ccsc2n1)C1(c2ccc(Cl)cc2)CC1,inactive,
COc1cccc(-c2cc3nc(NCc4ccccc4OC)n(C)c(=O)c3s2)c1,inactive,
CC(C)Nc1ncnc2c1ncn2[C@H]1CN(Cc2ccncc2)C[C@@H](CO)O1,inactive,
Cc1ccc(-c2nc3c(Cl)cc(C(F)(F)F)cn3c2Cc2cccc(Cl)c2)cc1,inactive,
Cc1cccc(C)c1N1CCN(S(=O)(=O)N2CCOCC2)CC1,inactive,
COCCN(C(=S)Nc1ccccc1OC)C1CCN(C(C)C)CC1,inactive,
COc1ccc(C(=O)N2CCCCC2c2cc(C(=O)Nc3ccccc3)no2)cc1 (stereo not given),10 µM (active),
COc1ccccc1NC(=O)[C@H](COCc1ccccc1)NC(=O)OC(C)(C)C,10 µM (active),
COc1ccccc1-n1c(SCC(=O)Nc2ccc(Cl)cc2)nc(O)c(Cc2ccccc2)c1=O,inactive,
Cc1cc(OCC(=O)Nc2nccs2)c2c(C)c(C)c(=O)oc2c1,inactive,
CC(=O)Nc1ccc(NC(=O)C2CCCN2S(=O)(=O)c2cccc(C(F)(F)F)c2)cc1 (stereo not given),inactive,
CCOC(=O)C1=CC[C@@H](c2ccncc2)N(S(=O)(=O)c2ccc(C)cc2)C1,inactive,
COc1ccc(C(CNC(=O)COc2ccccc2OC)N2CCCCC2)cc1 (stereo not given),inactive,
CCN(CC)CCCNC(=O)c1cn(C)c2ccc(S(=O)(=O)N(C)C3CCCCC3)cc2c1=O,inactive,
CN(C)CCN(C(=O)CN1C(=O)c2ccccc2C1=O)c1nc2cc3c(cc2s1)OCCO3,inactive,
Cn1cnc(S(=O)(=O)N2C[C@@H](O)COC[C@@H]3O[C@H](CC(=O)NC4CCC4)CC[C@H]32)c1,inactive,

SMILES,Potency,"activity change, negative = inhibition"
Cc1cccc(C)c1-n1c(C)cc(/C=C2\C(=O)NN(c3ccccc3)C2=O)c1C,inactive,
CCOC(=O)c1c(NC(=S)SC)sc(C(=O)N2CCc3ccccc3C2)c1C,inactive,
CCCNC(=O)C1(C)CCCN(Cc2c(C)nn(-c3ccccc3)c2C)C1 (stereo not given),inactive,
CC(=O)c1ccc(NC(=O)CCc2nc(-c3ccc(C)cc3)no2)cc1,inactive,
C=CC(COCc1ccccc1)N(Cc1ccccc1)S(=O)(=O)c1ccccc1Br (stereo not given),10 µM (active),
O=C(NC(Cc1ccccc1)C(=O)N1CCCC1C(=O)O)c1ccccc1 (stereo not drawn) (Bz-Phe-Pro-OH; configuration not given here),inactive,
CCOC(=O)/C(=N\Nc1ccccc1Cl)N(C)C1CCS(=O)(=O)C1 (stereo not given),inactive,
CCOC(=O)C1=C(C)Nc2nc3ccccc3n2C1c1cccs1 (stereo not given),inactive,
CC1(C(=O)NS(=O)(=O)c2cccc(OC(F)F)c2)CCN1C(=O)C1CC1 (stereo not given),inactive,
O=C(NCCCN1CCN(c2cccc(Cl)c2)CC1)c1nnc(Cc2ccc(F)cc2Cl)o1,12.6 µM (active),
CC(=O)Nc1cnc(-c2ccc(O)cc2C)cn1,inactive,
CCc1cccc(C)c1NS(=O)(=O)c1ccc(-c2cc(C)no2)s1,inactive,
CCCn1c(=N)c(C(=O)NCc2ccccc2)cc2c(=O)n3cccc(C)c3nc21,inactive,
O=C(C1=C[C@H](C2CC2)C[C@H](OCc2ccc(CO)cc2)O1)N1CCN(Cc2ccccc2)CC1,inactive,
CC(=O)N1Cc2cc(C(=O)NCc3cccc(F)c3)nc(-c3cccc(C4=CCCCC4)c3)c2[C@H]1CCO,inactive,
C/C(=N\NC(=O)C(N)=O)c1ccc2c(c1)OCCO2,inactive,
CC(C)(C)c1nc2ccccc2c(=O)n1N1C(=O)c2ccccc2C1=O,10 µM (active),
O=C(NCc1ccccc1)C1CNCC(C(=O)NCc2ccccc2)C1 (stereo not given),inactive,
Cc1cccnc1NC(=O)c1cccc(S(=O)(=O)N2CCN(c3ccc(F)cc3)CC2)c1,inactive,
c1ccc2cc3c(NCCN4CCOCC4)ccnc3cc2c1,10 µM (active),

SMILES,Potency,"activity change, negative = inhibition"
Cc1ccc(CNC(=O)CSc2c3c(nc4cc(Cl)ccc24)CCCC3)cc1,inactive,
CC1Cc2ccccc2N1S(=O)(=O)c1cccc(C(=O)NCC(c2ccco2)N2CCCC2)c1 (stereo not given),10 µM (active),
Cc1cc(Br)cn2c(Cc3ccccc3C(F)(F)F)c(C3CCCCC3)nc12,inactive,
O=C(NCc1ccc(Cl)cc1)NCc1ccc(Cl)cc1,,-0.855% [at 7.66 µM]
C[C@@H]1CN([C@H](C)CO)C(=O)CCCn2cc(nn2)CO[C@H]1CN(C)S(C)(=O)=O,inactive,
O=C1NC(Cc2ccccc2)c2nc3ccc(Br)cc3c(=O)n2-c2cc3ccccc3cc21 (stereo not given),inactive,
CCCN(CC1COc2ccccc2O1)C(=S)Nc1ccc(C)cc1 (stereo not given),11.2 µM (active),
C[C@@H]1CC2=C(C(=O)OC(C)(C)O2)[C@@H](C2CC2)O1,inactive,
COc1ccc(/C=C/C(=O)Nc2ccc(C34CC5CC(CC(O)(C5)C3)C4)cc2)cc1OC,inactive,
Brc1ccc2nc(-c3ccccc3)c(Cc3ccccc3)n2c1,inactive,
Cc1ccc(Nc2c(-c3ccc(Cl)cc3)nc3sccn23)c(C)c1,14.1 µM (active),
Cc1ccc(-c2cn3cc([N+](=O)[O-])ccc3n2)cc1,4.47 µM (active),
Cc1ccc2cccc(NC(=O)c3ccc(OC(C)C)cc3)c2n1,inactive,
O=C(NCc1ccccc1)C1=C[C@@H](c2ccccc2)C[C@@H](OCCCCO)O1,inactive,
c1cc(-c2ccc3[nH]ccc3c2)n2ccnc2c1,inactive,
CC1C(=O)N(Cc2cn(Cc3ccco3)nn2)CCS(=O)(=O)N1Cc1ccc(-c2cccc(CO)c2)cc1 (stereo not given),inactive,
COc1cccc(C(NC(C)=O)c2nc(-c3ccccc3OC)cs2)c1 (stereo not given),inactive,
CC(NC(=O)CCc1cn(Cc2ccccc2Cl)c2ccccc12)c1ccccc1 (stereo not given),inactive,
CCOc1ccc(NS(=O)(=O)c2ccc(C(=O)NCC3CCCO3)cc2)cc1 (stereo not given),inactive,
C[C@H](CO)N1C[C@H](C)[C@@H](CN(C)Cc2ccc3c(c2)OCO3)OCc2cnnn2CCCC1=O,inactive,
